# Shown are actives, neighbours in structure and some others; about 9.2% of the full set was active somewhere.
# Lamin A splicing – changes lamin A minigene splicing in HeLa cells; HeLa LMNA splicing GFP/RFP minigene ratio, 48 h; Potency, µM (doses to about 46.1 µM), actives largely listed as inhibitors; 200,000 compounds, 0.01% hits; active = well fitted inhibition curve with a large enough effect in the signal ratio, with a control signal flat, not every such curve was filed as active; inconclusive = small, poorly fitted or top-dose-only effect, or effect the other way, or a change in a side signal; the % refers to the signal ratio
#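 S3 HeLa stable clones carrying a lamin A-EGFP splicing minigene plus DsRed2 were seeded at 600 cells/well in Opti-MEM with 2% FBS, pin-dosed and incubated 48 h at 37°C. Acumen cytometry (488 nm) gave the GFP/RFP total-intensity ratio.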
# KDM4E inh – blocks human JMJD2E demethylase activity; 230,000 compounds, 1.6% hits; B2RXH2; JMJD2E catalytic domain, FDH-coupled NADH fluorescence (FDH is formaldehyde dehydrogenase); Potency, µM (doses to about 57.1 µM), hits mostly inhibitors; AID 2147; also: nearly all actives have a fitted effect of over 50% in size
# Target sequence (B2RXH2 1-337 limits assumed): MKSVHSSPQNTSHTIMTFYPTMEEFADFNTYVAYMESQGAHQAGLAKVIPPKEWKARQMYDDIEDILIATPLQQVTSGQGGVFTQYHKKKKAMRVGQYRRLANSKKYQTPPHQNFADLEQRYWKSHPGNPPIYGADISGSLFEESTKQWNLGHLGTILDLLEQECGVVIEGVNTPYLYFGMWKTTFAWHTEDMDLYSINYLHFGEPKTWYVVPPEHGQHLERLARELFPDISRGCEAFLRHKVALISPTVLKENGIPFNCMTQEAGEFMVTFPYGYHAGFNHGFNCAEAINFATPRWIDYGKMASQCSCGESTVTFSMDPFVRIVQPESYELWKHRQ
# HPGD block – HPGD (human) dehydrogenase inhibition; 150,000 compounds, 4.3% hits; P15428; AID 894; purified HPGD, NADH fluorescence kinetic, PGE2 substrate; Potency, µM, most hits filed as inhibitors
# Target sequence (P15428 whole entry, looked up): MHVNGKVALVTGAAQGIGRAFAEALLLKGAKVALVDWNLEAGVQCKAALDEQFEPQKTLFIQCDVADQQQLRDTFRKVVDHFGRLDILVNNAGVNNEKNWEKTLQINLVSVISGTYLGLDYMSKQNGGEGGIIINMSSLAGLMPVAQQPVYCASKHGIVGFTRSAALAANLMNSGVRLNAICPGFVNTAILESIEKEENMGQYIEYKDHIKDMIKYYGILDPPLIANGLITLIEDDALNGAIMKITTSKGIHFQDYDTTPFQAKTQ
#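 NADH formation kinetics: reaction with 30 uM PGE2 and 1 mM NAD+ (final), 20 nM enzyme, Tris-HCl pH 8 with Tween 20, after 15 min compound preincubation at room temperature. Fluorescence change, last versus first of five reads.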
# ALDH1A1 inh – ALDH1A1 (human) enzyme inhibition; Purified ALDH1A1, NADH fluorescence, propionaldehyde substrate; Potency, µM (highest dose often 75.3 µM), hits mostly inhibitors; 220,000 compounds, 7.3% hits
# HttQ103 aggreg – inhibitors of mutant huntingtin aggregate formation in PC12 cells; PC12 HttQ103-GFP aggregates, Acumen cytometry, 40 h; 220,000 compounds, 1.1% hits; AID 1688; Potency, µM (series often up to 46.1 µM), actives largely listed as inhibitors; active = well fitted curve in the direction sought with a large enough effect; inconclusive = small, poorly fitted or top-dose-only effect, or another doubt; inactive = no such curve, though single readings can be large; an effect the other way counts as inactive or inconclusive; also: nearly all actives have a fitted effect of over 60% in size
#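 Inducible Q103 Huntingtin exon 1–GFP PC12 line, 1500 cells/well in phenol red free DMEM with 5% equine and 5% calf serum. Tebufenozide 100 nM induced expression; compounds titrated; aggregates quantified by cytometry.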
# HTT ATP protect – Huntington cell model cytoprotection by ATP luminescence. PC12 HTT-Q103 induced, cytoprotection, ATP luminescence, 40 h. 230,000 compounds, 0.14% hits. Potency, µM (highest dose often 56.4 µM), most hits filed as activators. AID 1471; active = well fitted curve in the direction sought with a large enough effect; inconclusive = small, poorly fitted or top-dose-only effect, or another doubt; inactive = no such curve, though single readings can be large; an effect the other way counts as inactive or inconclusive; also: nearly all actives have a fitted effect of over 45% in size
#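 Quantitative HTS on tebufenozide-induced (100 nM) PC12 cells expressing HTTQ103 exon 1–GFP; compounds tested as a concentration series; survival measured via cellular ATP.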
# A number is an active result; . = inactive; ? = inconclusive; / = no result shown; [ ] = remark or other dose. Unless noted, calls follow the shape of the dose curve; as a rule, active = well fitted inhibition curve with a large enough effect (not every such curve was filed as active); inconclusive = small, poorly fitted or top-dose-only effect, or another doubt; inactive = no such curve, though single readings can be large or run the other way.
SMILES,Lamin A splicing,KDM4E inh,HPGD block,ALDH1A1 inh,HttQ103 aggreg,HTT ATP protect
COc1ccc(C=O)cc1OC(=O)C1(C)Cc2ccccc2C(=O)O1 (configuration not stated),/,.,/,5µM,.,/
COc1ccc(OC)c(NC(=O)CSc2nnc3ccc4ccccc4n23)c1,.,/,/,/,/,/
Cc1cccc(N2C(=O)/C(=C\c3ccc(OC(F)F)cc3)c3ccccc3C2=O)c1,.,?,10µM,?,?,.[10 µM]
Cc1nnc(NN2CCOCC2)[nH]c1=O,.,.,/,.,.,.
COc1ccc2cc(C(=O)N3CCOCC3)sc(=O)c2c1OC,.,.,22.4µM,.,.,.
O=C(CN(C(=O)c1ccc(Cl)cc1)C1CCCCC1)Nc1ccc(Cl)c([N+](=O)[O-])c1,.,.,.,?,13µM,.[1.9 µM]
COc1cccc(C(=O)Nc2cccc(OCc3cc(=O)n4cccc(C)c4n3)c2)c1,.,/,/,/,/,/
O=C(Nc1ccc(S(=O)(=O)Nc2nccs2)cc1)C1CC(=O)N(c2ccccc2)C1 (configuration not stated),.,.,/,?,.,.
O=C(COc1ccc(S(=O)(=O)N2CCCC2)cc1Cl)N1CCN(c2ccccc2)CC1,?,.,.,17.8µM,.,.[0.074 µM]
COc1ccc(CC(=O)Nc2cccc(-c3nnc(-c4ccc(C)cc4)o3)c2)cc1OC,?,.,.,.,.,.[1.9 µM]
COc1ccccc1-c1nnc(SCC(=O)Nc2c(Cl)cccc2Cl)o1,?,.,.,22µM,.,.[10 µM]
COc1ccc(-c2csc(NC(C)=O)n2)cc1OC,.,.,.,?,.,.
O=C(CCSCCC(=O)NCC1CCCO1)NCC1CCCO1 (configuration not stated),.,.,.,.,.,.
CCN=C1SC(CC(=O)NCCc2ccc(OC)c(OC)c2)C(=O)N1CC (configuration not stated),.,.,.,20µM,.,.
Cc1cc2c(nc1C)CCCN2C[C@H](C)O/N=C\[C@@H](C)[C@H](OCc1ccccc1)C(C)C,/,/,/,.[13.5 µM],/,.[10 µM]
COCc1cc(N2CCCC2)nc(-c2ccccc2)n1,?,.,/,.,.,.
C/C(Cn1cnc([N+](=O)[O-])n1)=N\NC(=O)c1ccccc1O,.,.,/,.,.[9.22 µM],.[10 µM]
O=C(CN1CCCC1)N1CCCc2c1c(=O)oc1ccc(OCc3ccccc3)cc21,?,.,?,?,?,.
COc1ccc(NC(=O)/C(Cl)=C(/Cl)S(=O)(=O)Cc2ccccc2)cn1,?,.,.,1.3µM,?,.[10 µM]
COc1cccc(CC2(CO)CCCN(Cc3ccc(C)s3)C2)c1 (configuration not stated),/,.,/,.,.[9.22 µM],.[10 µM]
COc1ccccc1Nc1n[nH]c(=S)s1,.,20µM,/,3.55µM,.,.
Oc1ccc(C(=S)N2CCCCC2)cc1,.,.,?,22µM,.,.[10 µM]
Cn1c(SCC(=O)O)nnc1-c1ccc2ncccc2c1,/,.,/,/,.[9.22 µM],.[10 µM]
Cc1cccc(NC(=S)NNC(=O)c2csc3c2CCC(C)C3)c1 (configuration not stated),?,.,.,22µM,?,.
O=C(NC(=S)N1CCN(c2ccc(Cl)cc2[N+](=O)[O-])CC1)c1cccs1,?,.,.,7.9µM,.,.[10 µM]
SMILES,Lamin A splicing,KDM4E inh,HPGD block,ALDH1A1 inh,HttQ103 aggreg,HTT ATP protect
COc1ccc(C(=O)NC=C2C(=O)OC(C)(C)OC2=O)cc1,/,.,/,13µM,.,.
COc1ccc(CCNC(=O)CC2SC(=NCCc3ccccc3)NC2=O)cc1OC (configuration not stated),.,.,.,14µM,.,.[10 µM]
COCCn1c(SCc2c(F)cccc2Cl)nc2c1c(=O)[nH]c(=O)n2C,?,.,.,25µM,.,.[10 µM]
C/C(=N\N1C(=O)CSC1=S)c1ccc(Br)cc1,?,.,/,25.1µM,.,?
CCN(CC(=O)Nc1cc(C)nn1-c1nc(C)cc(C)n1)Cc1ccccc1,.,.,.,20µM,.[9.22 µM],.
O=C(NCc1ccco1)C1CCCN(S(=O)(=O)c2ccc(-n3cnnn3)cc2)C1 (configuration not stated),.,?,.,25µM,.,.
N#C/C(=C\c1ccc(O)c(O)c1)S(=O)(=O)c1ccccc1,.,25µM,?,?,.,.[1.9 µM]
OCCCN1CCN(CCOc2ccccc2-c2ccccc2)CC1,?,.,.,.,.,/
O=C1OC2(c3cc(Br)c(O)c(Br)c3Oc3c2cc(Br)c(O)c3Br)c2c(Cl)c(Cl)c(Cl)c(Cl)c21,/,/,13µM,25µM,/,.
O=S(=O)(c1ccccc1)c1nc(-c2cccs2)oc1NCC1CCCO1 (configuration not stated),.,?,.,?,.,.[0.074 µM]
O=C(NC(=S)Nn1cnnc1)c1ccccc1Cl,/,.,/,10µM,.,?
S=c1[nH]nc(COc2ccccc2)n1/N=C/c1cccs1,.,.,14.1µM,.,.,.[1.9 µM]
CCN(CC)COC(=S)S,/,/,3.2µM,2.8µM,/,.[10 µM]
Nc1nnc(C(c2ccccc2)c2ccccc2)s1,.,.,.,?,.,.
COC(=O)c1ccc(NC(=O)C(C)N2Cc3ccccc3C2=O)cc1 (configuration not stated),.,/,/,/,/,/
Cc1ccc(C)c(NC(=O)c2cc(S(=O)(=O)N3CCCc4ccccc43)ccc2F)c1,.,/,/,/,/,/
COc1ccc(-n2nnc3c(SCC(=O)NCc4ccco4)ncnc32)cc1,?,.,28.2µM,?,?,.
CSc1nnc2c3ccccc3n(CCc3ccccc3)c2n1,?,.,.,8.91µM,?,.[10 µM]
CCC(Sc1nnc(C)s1)C(=O)Nc1nccs1 (configuration not stated),.,.,.,?,.,.[0.074 µM]
CC(=O)C1=C(O)C(=O)OC1c1ccc(C)cc1 (configuration not stated),?,.,/,?,.,.
CCN(CC)C(=O)c1ccc(Nc2nnc(C)c3ccccc23)cc1,.,.,2.2µM,4µM,.,.[10 µM]
CCC1CCC(c2nnc(-c3ccc([N+](=O)[O-])cc3)o2)CC1 (configuration not stated),.,.,.,11.2µM,.,.[10 µM]
